The campaign covered roughly 2,400 compounds. About 580 (24%) were called active.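 The calls were made as follows: active = activity change at or above the mean plus 3 SD of buffer wells without dofetilide, per plate; inactive = the rest.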 A selection follows.

The values below come from PubChem BioAssay AID1942 (Johns Hopkins Ion Channel Center, 2009).

This experiment deals with Potassium voltage-gated channel subfamily KQT member 2 (Rattus norvegicus) (UniProt O88943). Nature of the experiment: rat KCNQ2 channel activation by compounds alone, confirmation, counter-screen for hERG block protector project, cell-based, CHO, FluxOR thallium flux (AID 1942).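 As to activity change, less the hit threshold: normalized value minus buffer-control mean plus three SD of buffer wells.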 Conditions: CHO-KCNQ2 cells, FluxOR thallium flux fluorescence; at 10 µM; stronger effect = higher value. Background: The purpose of a counterscreen is to sort out artefacts and off-target activity.
Potassium voltage-gated channel subfamily KQT member 2 (Rattus norvegicus), sequence (O88943 whole entry, looked up): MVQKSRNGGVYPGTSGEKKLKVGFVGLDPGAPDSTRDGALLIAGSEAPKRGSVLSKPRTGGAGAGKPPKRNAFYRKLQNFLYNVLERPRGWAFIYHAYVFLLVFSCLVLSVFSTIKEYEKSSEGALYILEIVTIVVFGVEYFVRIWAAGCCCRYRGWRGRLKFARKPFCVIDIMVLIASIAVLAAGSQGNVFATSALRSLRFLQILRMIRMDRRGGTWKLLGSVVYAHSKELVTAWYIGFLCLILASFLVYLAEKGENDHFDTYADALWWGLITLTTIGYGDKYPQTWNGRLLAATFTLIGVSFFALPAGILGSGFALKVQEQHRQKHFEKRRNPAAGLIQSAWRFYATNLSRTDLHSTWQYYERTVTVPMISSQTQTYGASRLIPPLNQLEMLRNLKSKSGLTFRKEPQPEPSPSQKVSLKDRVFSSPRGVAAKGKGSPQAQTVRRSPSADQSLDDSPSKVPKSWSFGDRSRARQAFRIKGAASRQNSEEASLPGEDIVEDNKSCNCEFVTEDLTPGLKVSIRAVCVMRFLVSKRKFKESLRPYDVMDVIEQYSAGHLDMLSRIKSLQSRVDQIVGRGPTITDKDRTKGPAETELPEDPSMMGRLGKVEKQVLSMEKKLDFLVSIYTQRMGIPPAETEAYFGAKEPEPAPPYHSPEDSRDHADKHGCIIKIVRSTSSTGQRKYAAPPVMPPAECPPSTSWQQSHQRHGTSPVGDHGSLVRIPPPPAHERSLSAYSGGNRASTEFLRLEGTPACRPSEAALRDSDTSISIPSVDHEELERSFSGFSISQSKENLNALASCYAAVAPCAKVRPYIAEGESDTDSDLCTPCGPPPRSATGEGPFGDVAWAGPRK
As to `C=CCN1C(=O)/C(=C/c2ccc(Br)s2)C(=O)NC1=S`, the activity change was -20.2% (inactive).

Take `COc1ccc(OC)c(N2C(=O)/C(=C/c3ccco3)C(=O)NC2=S)c1`: the activity change was -13.8% (inactive).

Turning to `O=C(Cn1ncc2c3ccccc3n(Cc3ccccc3F)c2c1=O)N1CCC2(CC1)OCCO2`, the activity change was 37% (active).

`Cc1ccccc1N1C(=O)/C(=C/c2ccco2)C(=O)NC1=S`: the activity change is -6.4% (inactive).

In the case of `O=C1NC(=S)N(c2ccc(F)cc2)C(=O)/C1=C/c1ccco1`, the activity change is 0.7% (active).

For `O=C(O)CCC(=O)NCCC1=c2ccccc2=N/C1=C\c1c(O)n(Cc2ccc(F)cc2)c(=S)[nH]c1=O`, the activity change is -17.9% (inactive).

On to `COc1ccc2c(c1)/C(=C/c1cnc[nH]1)C(=O)N2`, for which the activity change, less the hit threshold is 0.2% (active).

`COc1ccc(CN2CCCC(C(=O)c3sccc3C)C2)cc1O` (stereo not given): the activity change, less the hit threshold is -26.3% (inactive).

On to `O=C1NC(=O)C(=Cc2ccc(-c3cc(Cl)ccc3[N+](=O)[O-])o2)C(=O)N1`, for which the activity change was -15.8% (inactive).

`COc1ccc(-c2nc(CSCC(=O)N3CCC4(CC3)OCCO4)c(C)o2)cc1OC`: the activity change was -18.2% (inactive).

Consider `CC/C(=C\C=C\[C@@H]1C=C[C@@H]2CCC[C@H]2[C@@H]1C(=O)c1ccc[nH]1)[C@@H]1O[C@@H]([C@@H](C)C(=O)O)CC[C@@H]1C`, for which the activity change, less the hit threshold was 166% (active).

Consider `O=c1c2ccccc2[nH]c(=S)n1-c1ccc2c(c1)OCCO2`, for which the activity change, less the hit threshold was -18.7% (inactive).

On to `O=c1[nH]c(=S)[nH]c(O)c1/C=C1/C=c2ccccc2=N1`, for which the activity change was -27.3% (inactive).

In the case of `N#CCCn1cc(C(=O)Nc2ccccc2Cl)c(-c2ccc(F)cc2)n1`, the activity change, less the hit threshold was -16.8% (inactive).

`COc1cccc(OC)c1C(=O)Nc1nc(N)n(-c2ccccc2)n1`: the activity change, less the hit threshold was -9.7% (inactive).

Consider `O=C(COc1ccc(Br)cc1)N1CCN(Cc2ccc3c(c2)OCO3)CC1`, for which the activity change, less the hit threshold was -18.6% (inactive).

As to `CN(C)C(=O)O/N=C(\N)COc1ccc(C(C)(C)C)cc1`, the activity change, less the hit threshold was -13% (inactive).

Turning to `O=C1NC(=O)N(CCNc2ncc(C(F)(F)F)cc2Cl)C(=O)C1Cc1ccc(Cl)cc1` (stereo not given), the activity change is -25.6% (inactive).

Take `CCOC(=O)c1c(NS(=O)(=O)c2ccccc2)n(CCCOC)c2nc3ccccc3nc12`: the activity change, less the hit threshold is -27.8% (inactive).

For the compound `O=C1NC(=O)N(c2ccccc2)C(=O)/C1=C/c1ccc(Sc2ccccc2)o1`, the activity change was -16.9% (inactive).
